# Experimental data published in article PMC5540273 (PLoS ONE, 2017).
# Columns and labels:
# Conditions in all cases: concentration: 1 μM, replicates: in singlicate; n = 1
# AMPK-alpha1 = system: T1, AMPK-alpha1
# T1 construct: gene PRKAA1
# AMPK-alpha2 = system: T2, AMPK-alpha2
# T2 construct: gene PRKAA2
# ANKK1 = system: ANKK1
# ARK5 = system: T3, ARK5
# T3 construct: gene NUAK1
# ASK1 = system: T4, ASK1
# T4 construct: gene MAP3K5
# ASK2 = system: T5, ASK2
# T5 construct: gene MAP3K6
# AURKA = system: AURKA
# AURKB = system: AURKB
# AURKC = system: AURKC
# AXL = system: AXL
# BIKE = system: T6, BIKE
# T6 construct: gene BMP2K
# BLK = system: BLK
# BMPR1A = system: BMPR1A
# BMPR1B = system: BMPR1B
# BMPR2 = system: BMPR2
# BMX = system: BMX
# BRAF = system: BRAF
# BRK = system: T7, BRK
# T7 construct: gene PTK6
# BRSK1 = system: BRSK1
# BRSK2 = system: BRSK2
# 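Also: KINOMEscan kinase panel screen.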
SMILES,%Inh (AMPK-alpha1) [%],%Inh (AMPK-alpha2) [%],%Inh (ANKK1) [%],%Inh (ARK5) [%],%Inh (ASK1) [%],%Inh (ASK2) [%],%Inh (AURKA) [%],%Inh (AURKB) [%],%Inh (AURKC) [%],%Inh (AXL) [%],%Inh (BIKE) [%],%Inh (BLK) [%],%Inh (BMPR1A) [%],%Inh (BMPR1B) [%],%Inh (BMPR2) [%],%Inh (BMX) [%],%Inh (BRAF) [%],%Inh (BRK) [%],%Inh (BRSK1) [%],%Inh (BRSK2) [%]
Cc1c(Cn2c3ccccc3n3c(=O)cc(N4CCOCC4)nc23)cccc1C(F)(F)F [GSK2306394],0,0,0,8,0,8,0,9,14,5,7,34,0,0,0,0,8,3,0,0
O=C(Nc1n[nH]c2cc(-c3ccsc3)ccc12)C1CC1 [SB-732932],7,0,40,0,0,30,13,35,20,43,54,0,27,22,32,15,9,0,59,61
Cc1c(Cn2c(C)c(C)n3c(=O)cc(N4CCOCC4)nc23)cccc1C(F)(F)F [GSK2328680],0,2,0,0,2,0,0,0,0,0,2,29,6,0,5,14,0,6,0,0
COc1nccc(-c2c(-c3ccc(F)cc3)ncn2CCCN2CCOCC2)n1 [SB-282852],77,0,0,0,0,0,23,42,0,0,0,0,0,0,25,0,20,0,0,0
CC(C)c1ccc(O)cc1Nc1ccnc2ccc(C(F)(F)F)cc12 [GW482059],20,13,0,0,1,0,0,0,0,14,13,30,0,0,0,0,0,0,1,5
Cc1cnc(N)c(/C=C/c2cncc(C(=O)NCCc3ccc(Cl)cc3Cl)c2)c1.Cl [GSK190937],3,18,3,1,2,0,1,,12,5,23,3,0,0,0,19,1,7,0,0
CC(=O)c1cccc(NC(=O)NC2CCN(c3ccnc(Nc4ccc(F)cc4)n3)C2)c1 (stereo not shown) [GSK1379710],0,0,19,31,20,0,12,0,21,5,25,0,0,0,10,16,0,4,6,0
Cn1cncc1-c1cc2c(Nc3ccc(OCc4ccccc4)cc3)ncnc2cn1 [GW281179],0,0,0,13,9,0,0,25,5,0,4,27,13,0,8,1,0,19,0,2
O=c1cc(N2CCOCC2)nc2n(Cc3ccccc3F)ccn12 [GSK2297428],0,0,9,0,0,0,0,13,0,0,0,21,0,0,0,13,0,36,0,100
CNc1cc(-c2ccc3c(N)n[nH]c3c2)nc(N)n1 [GSK2224810],0,0,10,0,0,0,4,0,10,0,74,0,16,78,5,15,0,6,2,0
CC[C@@H]1CO[C@H](C(=O)Nc2ccccc2)CN1c1cc(-c2ccc3c(N)n[nH]c3c2)nc(NC)n1 [GSK2376236],0,1,0,14,4,0,,0,48,0,15,0,0,0,0,41,0,7,0,1
COc1ccc(CSc2nnc(-c3ccc4c(c3)CCO4)o2)cc1,0,0,0,33,0,0,0,0,0,0,0,0,0,0,0,0,0,0,0,0
COc1ccc2cc(-c3nc(-c4ccccc4C(C)C)[nH]c3-c3ccncc3)ccc2c1 [SB-660566],17,0,6,18,16,3,5,30,0,36,0,0,17,0,5,0,6,22,4,10
CNc1nc(-c2ccc3c(N)n[nH]c3c2)cc(N2C[C@@H](C(=O)NC3CCCCC3)OC[C@H]2C)n1 [GSK2375584],6,0,8,23,12,0,9,16,12,0,24,0,0,0,0,23,0,14,14,19
CN1c2ccc(-c3ccc(C(N)=O)cc3)cc2-c2[nH]ncc2S1(=O)=O,0,0,0,0,0,0,0,21,0,5,9,6,0,0,0,0,0,0,0,6
COc1ccc(CSc2nnc(-c3ccc4ncsc4c3)o2)cc1C(F)(F)F,0,13,0,10,0,4,0,13,0,0,0,0,17,0,0,0,0,0,0,0
CC(=O)c1c(C)c2cnc(Nc3ccc(N4CCNCC4)cn3)nc2n(C2CCCC2)c1=O,0,0,0,0,0,0,0,0,0,0,0,0,15,0,0,0,0,0,0,0
CCCCc1nn2ncccc2c1-c1ccnc(NC2CC2)n1 [GW684374],0,0,8,12,0,0,30,12,38,0,23,0,0,0,0,4,7,0,0,0
CC(C)c1cc(-c2ccc3c(N)n[nH]c3c2)nc(N)n1 [GSK2250882],0,0,8,0,0,7,,18,56,0,72,5,0,0,4,18,0,14,40,22
CS(=O)(=O)CCNCc1nc(-c2ccc3ncnc(Nc4ccc(OCc5ccccc5)c(Cl)c4)c3c2)cs1.Cl [GW582764],0,0,0,0,0,0,0,23,0,0,0,48,0,0,15,0,2,3,0,0
